An excerpt weighted towards active compounds, which were near 3.7% of everything screened.
WRN helicase inh = inhibitors of human WRN helicase | Q14191 | WRN helicase unwinding, fluorescent forked duplex, kinetic | Potency, µM (series often up to 114 µM), actives largely listed as inhibitors | actives 0.46% (n = 360,000) | AID 651768; note: nearly all actives have a fitted effect of over 55% in size
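Screening of the MLSMR collection measured strand separation of a quenched forked DNA duplex (100 nM) by 20 nM WRN with 2 mM ATP, all final. Compounds were preincubated with enzyme 15 min at room temperature.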
FEN1 inhibitor = inhibitors of human flap endonuclease 1; P39748; Recombinant FEN1 flap cleavage, fluorescence, 15 min; Potency, µM (top dose mostly 114 µM), actives largely listed as inhibitors; actives 0.35% (n = 390,000); AID 588795; note: nearly all actives have a fitted effect of over 65% in size
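Nuclease activity of 10 nM FEN1 was measured after 15 min of room-temperature exposure to titrated compounds, by adding 50 nM flap substrate and reading plates at 0 and 15 min.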
PLK1 PBD inh = blocks phosphopeptide binding to human PLK1 polo-box domain; Plk1 PBD binding of FITC phosphopeptide, fluorescence polarization; actives 2.8% (n = 360,000); P53350; Potency, µM, actives largely listed as inhibitors; AID 720504; note: series mostly up to about 57 µM; nearly all actives have a fitted effect of over 65% in size
Target sequence (P53350 whole entry, looked up, the tested form may be a part): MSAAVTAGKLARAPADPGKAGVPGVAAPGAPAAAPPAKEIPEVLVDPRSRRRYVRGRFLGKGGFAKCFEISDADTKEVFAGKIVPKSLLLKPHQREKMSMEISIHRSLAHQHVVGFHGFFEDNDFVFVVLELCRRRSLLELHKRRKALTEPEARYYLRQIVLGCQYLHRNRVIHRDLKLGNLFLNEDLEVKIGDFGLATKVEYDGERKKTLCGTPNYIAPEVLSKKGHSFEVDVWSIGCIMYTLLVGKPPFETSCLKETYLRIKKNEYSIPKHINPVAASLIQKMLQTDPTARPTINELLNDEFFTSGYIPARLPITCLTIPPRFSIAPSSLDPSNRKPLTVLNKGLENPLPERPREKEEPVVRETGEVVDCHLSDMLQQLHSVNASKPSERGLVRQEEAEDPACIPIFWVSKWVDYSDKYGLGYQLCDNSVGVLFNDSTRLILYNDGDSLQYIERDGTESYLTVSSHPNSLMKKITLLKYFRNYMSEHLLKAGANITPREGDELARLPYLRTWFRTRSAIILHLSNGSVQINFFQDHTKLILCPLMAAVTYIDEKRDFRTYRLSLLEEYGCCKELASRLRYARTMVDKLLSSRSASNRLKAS
TCR activator = T cell receptor activation | primary human leukocytes, anti-CD3, IL-2 HTRF, 48 h | Potency, µM (doses to about 9.22 µM), most hits filed as activators | 330,000 tested, under 10 active
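Primary human leukocytes were stimulated with a-CD3 beads plus compounds for 48 hr without co-stimulation; secreted IL-2 was quantified by HTRF using a-IL-2-K (europium cryptate) and a-IL-2-d2, excited at 320nm with acceptor emission read at 665nm.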
VDR inh = inhibitors of human vitamin D receptor | AID 504847 | VDR-SRC2-3 peptide fluorescence polarization, 2 h | actives 0.93% (n = 400,000) | Potency, µM, usual class: inhibitors | P11473
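Fluorescence polarization assay measuring small-molecule disruption of VDR binding to the coregulator peptide SRC2-3. Compounds were pin-transferred (23 nl) into the reagent mix and incubated 2 h at room temperature before reading.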
PI5P4Ka inh = blocks human PI5P4K alpha kinase activity; PI5P4Kalpha enzyme, ADP-Glo luminescence, 60 min; hits give low values; max response, %; actives 1.2% (n = 330,000); active = max response of -50% or lower; inconclusive = between -30% and -50%; inactive = -30% or higher; note: value at the top dose of about 77 µM
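Luminescence from ADP-Glo served as readout of PI5P4Kalpha activity in a qHTS format. Reaction: enzyme, substrate, compound, ATP at 5 microM final, 60 min at RT.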
Large screens that a line does not name were inactive. Unless noted, calls come from the whole dose curve; as a rule, active = well fitted curve in the direction sought with a large enough effect; inconclusive = small, poorly fitted or top-dose-only effect, or another doubt; inactive = no such curve, though single readings can be large; an effect the other way counts as inactive or inconclusive.

CC(=O)N1c2ccc(S(=O)(=O)N3CCC(C(=O)Nc4cccc(C(F)(F)F)c4)CC3)cc2CC1C (configuration not stated)	PLK1 PBD inh 27µM
COc1ccc(/C=C/C(=O)c2ccccc2)c(OC)c1	VDR inh inconclusive
Cc1ccc(C)c(N=Cc2cc3c(cc2[N+](=O)[O-])OCO3)c1	VDR inh 79µM
O=C(NCCS(=O)(=O)N1CCN(c2ccc(F)cc2)CC1)C(c1ccccc1)c1ccccc1	none (no result: WRN helicase inh, PLK1 PBD inh, TCR activator, PI5P4Ka inh)
CC(C)C[C@H](NC(=O)[C@H](C)NC(=O)CNC(=O)[C@H](CCCCN)NC(=O)[C@H](CCCN=C(N)N)NC(=O)[C@H](C)NC(=O)[C@H](Cc1ccccc1)NC(=O)[C@@H](N)CCCN=C(N)N)C(=O)N[C@@H](CCCN=C(N)N)C(=O)N[C@@H](CCC(N)=O)C(=O)N[C@@H](CCCCN)C(=O)N[C@@H](CC(N)=O)C(=O)N[C@H](C(N)=O)C(C)C	none (no result: WRN helicase inh, FEN1 inhibitor, PLK1 PBD inh, TCR activator, PI5P4Ka inh)
O=c1c2ccccc2ncn1-c1ccc(Cl)cc1Cl	none
CC1(C)CC(=O)C2=C(C1)c1c(ccc3ccccc13)NC2c1cc([N+](=O)[O-])cc([N+](=O)[O-])c1O (configuration not stated)	WRN helicase inh inconclusive, FEN1 inhibitor inconclusive, PLK1 PBD inh 3.4µM, PI5P4Ka inh -59
COc1ccc2c(=O)c(C)c(-c3ccccc3)oc2c1CN(C)C	none (no result: WRN helicase inh, FEN1 inhibitor, PLK1 PBD inh, TCR activator, PI5P4Ka inh)
CCCCN(C)CCNC(=O)c1cc(-c2ccc(Cl)s2)nc2ccccc12	none (no result: WRN helicase inh, PLK1 PBD inh, TCR activator, PI5P4Ka inh)
Cc1ccc(Cn2c(=S)[nH]c3ccc(N4CCOCC4)cc3c2=O)o1	WRN helicase inh inconclusive, FEN1 inhibitor inconclusive, PLK1 PBD inh 21µM, VDR inh 18µM (no result: PI5P4Ka inh)
CCN(CC)CCN(C)c1ccc(/C=C/c2ccnc3ccccc23)cc1	none (no result: WRN helicase inh, PLK1 PBD inh, TCR activator, VDR inh, PI5P4Ka inh)
Cc1ccc(C2CC2c2n[nH]c(=S)n2-c2ccc(Cl)cc2)cc1 (configuration not stated)	none (no result: PI5P4Ka inh)
COc1cccc(C(=O)NCCSCc2c(F)cccc2Cl)c1	PLK1 PBD inh 21.2µM, VDR inh inconclusive (no result: TCR activator)
CCN(C(=O)CN1CCN(c2ccc(O)cc2)CC1)c1c(N)n(Cc2ccccc2)c(=O)[nH]c1=O	PLK1 PBD inh 26.7µM
CC(=O)Oc1ccc2nc(-c3cccs3)oc(=O)c2c1	none
COc1c(OC(C)=O)ccc(/C=N\NC(=O)c2ccc(Br)cc2)c1[N+](=O)[O-]	FEN1 inhibitor inconclusive, PLK1 PBD inh inconclusive, VDR inh inconclusive, PI5P4Ka inh -69
O=C(COc1ccccc1Cl)Nc1ccc(C(=O)O)cc1NC(=O)COc1ccccc1Cl	PI5P4Ka inh -64
N#CC1=C(N)Oc2cc(O)c(Cl)cc2C1c1cccnc1 (configuration not stated)	PI5P4Ka inh -52 (no result: TCR activator)
N#Cc1c(-c2ccco2)cc(-c2ccc(F)cc2)nc1N	WRN helicase inh inconclusive, PLK1 PBD inh inconclusive, PI5P4Ka inh -63.9
CCC1(C)N([O-])C(C)=C(c2ccccc2)[N+]1=O (configuration not stated)	none
CCOc1ccccc1Oc1c(C)oc2c(CN3CCN(CCO)CC3)c(O)ccc2c1=O	none
CCOc1cc(N2CCOCC2)c(OCC)cc1NC(=O)c1cccc(N(C)C)c1	none
Cc1ccc(C2CC2c2n[nH]c(=S)n2-c2cccc(C)c2)cc1 (configuration not stated)	PLK1 PBD inh 23.8µM
N#CCc1ccc(Oc2ncccn2)cc1	PLK1 PBD inh 17µM, VDR inh inconclusive, PI5P4Ka inh inconclusive
COCc1nnc(NS(=O)(=O)c2ccc(C)cc2)s1	none
COc1ccc(OC)c(C2=NS(=O)(=O)N(C)C(C(=O)Nc3cccc(C(C)=O)c3)=C2)c1	PLK1 PBD inh 19µM, VDR inh inconclusive
CN(Cc1ccccc1)C(=O)c1ccc(CSc2nc3cccnc3n2Cc2ccccc2F)cc1	FEN1 inhibitor inconclusive (no result: WRN helicase inh, PLK1 PBD inh, TCR activator, PI5P4Ka inh)
Cc1ccc(S(=O)(=O)Nc2nnc(C(C)(C)C)s2)cc1	PLK1 PBD inh 24µM
Cc1ccc(-c2nc3sccn3c2Nc2ccc(C)c(C)c2)cc1	none (no result: WRN helicase inh, PLK1 PBD inh, TCR activator, PI5P4Ka inh)
CCCCN(C(=O)Cn1ncc(Cl)c(Cl)c1=O)c1c(N)n(CC(C)C)c(=O)[nH]c1=O	PLK1 PBD inh inconclusive, VDR inh inconclusive, PI5P4Ka inh -52
O=c1c(-c2ccccc2)nc2cnc(Oc3cccc(Cl)c3)nc2n1C[C@H]1CCCO1	none (no result: WRN helicase inh, FEN1 inhibitor, PLK1 PBD inh, TCR activator, PI5P4Ka inh)
ON=C1c2cc(OCCN3CCCCC3)ccc2-c2ccc(OCCN3CCCCC3)cc21	FEN1 inhibitor 32µM, PLK1 PBD inh 19µM, VDR inh inconclusive
CCOc1ccc(-n2c(N)c(C(=O)NCc3ccco3)sc2=S)cc1	PLK1 PBD inh 21µM, VDR inh inconclusive, PI5P4Ka inh inconclusive
Cc1nnc(SCC(=O)N(CC(C)C)C2CCS(=O)(=O)C2)n1N (configuration not stated)	none
